Experimental data from the supplement of paper PMC10849652.
Targets with a hit are over-represented here; the source holds about 7,900 in all. About 0.6% of all pairs of compound and target were hits. Values without a mark were called inactive.

What was measured:
Assay in all cases: log2 fold change, soluble protein after heating vs DMSO (PISA); higher = thermal stabilisation; K562 cells, 10 uM, 30 min; active = over 0.2 and 3.5 SD of the protein, either way, in both replicates (recomputed)
[1] = compound: CC[C@@H]1C(=O)N(C)c2cnc(Nc3ccc(C(=O)NC4CCN(C)CC4)cc3OC)nc2N1C1CCCC1
How it was run: (§1)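 Thermal stability values are relative to control samples and come from duplicates. They are expressed as log2 fold changes. For measurement, K562 cells (2×10^6 cells/mL) received 10 μM compound for 30 min, and aliquots were heated for 3 min over 48°C-58°C, pooled, and extracted at 4°C in PBS with 0.5% NP-40. Soluble protein, the supernatant after 21,000xg for 90 min, was quantified by TMTpro 16plex LC-MS/MS with equalised channel sums.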

volasertib = compound: CC[C@@H]1C(=O)N(C)c2cnc(Nc3ccc(C(=O)N[C@H]4CC[C@H](N5CCN(CC6CC6)CC5)CC4)cc3OC)nc2N1C(C)C [volasertib]
How it was run: as §1

[2] = compound: CC[C@H](C)N1C=C(C2=C(C=C(C=C21)C3=CN=C(C=C3)N4CCNCC4)C(=O)NCC5=C(C=C(NC5=O)C)C)C
How it was run: as §1

epoxomicin = compound: CC[C@H](C)[C@@H](C(=O)N[C@@H]([C@@H](C)O)C(=O)N[C@@H](CC(C)C)C(=O)[C@]1(CO1)C)NC(=O)[C@H]([C@@H](C)CC)N(C)C(=O)C [epoxomicin]
How it was run: as §1

[3] = compound: CCn1c(C(=O)N(C2CC2)C2CC2)cc2c3c(ncn3C)c(Nc3cc(C)n(C)n3)nc21
How it was run: as §1

[4] = compound: CCn1cc(-c2ccnc3[nH]c(-c4cccc(CN(C)C)c4)cc23)c(-c2ccc(NC(=O)N(C)C)cc2)n1
How it was run: as §1

[5] = compound: CN(C)CC(=O)Nc1ccc2[nH]c(=O)c3ccccc3c2c1
How it was run: as §1

rosiglitazone = compound: CN(CCOC1=CC=C(C=C1)C[C@H]2C(=O)NC(=O)S2)C3=CC=CC=N3 (racemic) [rosiglitazone]
How it was run: as §1

[6] = compound: CN1C2=C(C3=C1C(=O)N(N=C3)CC4=CC(=CC=C4)N)SC(=C2)S(=O)C
How it was run: as §1

[7] = compound: CN1CCC(CNc2ccc3ncc(-c4cccc(OC(F)(F)F)c4)n3n2)CC1
How it was run: as §1

saracatinib = compound: CN1CCN(CCOc2cc(OC3CCOCC3)c3c(Nc4c(Cl)ccc5c4OCO5)ncnc3c2)CC1 [saracatinib]
How it was run: as §1

sotrastaurin = compound: CN1CCN(c2nc(C3=C(c4c[nH]c5ccccc45)C(=O)NC3=O)c3ccccc3n2)CC1 [sotrastaurin]
How it was run: as §1

alvocidib = compound: CN1CC[C@H](c2c(O)cc(O)c3c(=O)cc(-c4ccccc4Cl)oc23)[C@H](O)C1 [alvocidib]
How it was run: as §1

Tubastatin A = compound: CN1CCc2c(c3ccccc3n2Cc2ccc(C(=O)NO)cc2)C1 [Tubastatin A]
How it was run: as §1

[8] = compound: CNC(=O)C1=CC=CC=C1NC2=NC(=NC=C2Cl)NC3=C(C=C(C=C3)N4CCOCC4)OC
How it was run: as §1

defactinib = compound: CNC(=O)c1ccc(Nc2ncc(C(F)(F)F)c(NCc3nccnc3N(C)S(C)(=O)=O)n2)cc1 [defactinib]
How it was run: as §1

rucaparib = compound: CNCc1ccc(-c2[nH]c3cc(F)cc4c3c2CCNC4=O)cc1 [rucaparib]
How it was run: as §1

[9] = compound: CNc1nc(-c2ccc3c(N)n[nH]c3c2)cc(N2C[C@@H](C(=O)NC3CCCCC3)CC[C@H]2C)n1
How it was run: as §1

encorafenib = compound: COC(=O)N[C@@H](C)CNc1nccc(-c2cn(C(C)C)nc2-c2cc(Cl)cc(NS(C)(=O)=O)c2F)n1 [encorafenib]
How it was run: as §1

[10] = compound: COC(=O)[C@H](CCSC)NC(=O)C1=C(C=C(C=C1)NC[C@H](CS)N)C2=CC=CC=C2
How it was run: as §1

UniProt Q9UKL6, sequence (Q9UKL6 whole entry, looked up): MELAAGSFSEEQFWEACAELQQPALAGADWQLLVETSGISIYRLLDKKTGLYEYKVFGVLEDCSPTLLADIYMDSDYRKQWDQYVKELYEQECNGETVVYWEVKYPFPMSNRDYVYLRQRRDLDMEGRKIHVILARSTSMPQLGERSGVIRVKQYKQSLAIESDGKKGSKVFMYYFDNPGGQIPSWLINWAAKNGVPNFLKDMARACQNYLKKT
UniProt Q16822, sequence (Q16822 whole entry, looked up): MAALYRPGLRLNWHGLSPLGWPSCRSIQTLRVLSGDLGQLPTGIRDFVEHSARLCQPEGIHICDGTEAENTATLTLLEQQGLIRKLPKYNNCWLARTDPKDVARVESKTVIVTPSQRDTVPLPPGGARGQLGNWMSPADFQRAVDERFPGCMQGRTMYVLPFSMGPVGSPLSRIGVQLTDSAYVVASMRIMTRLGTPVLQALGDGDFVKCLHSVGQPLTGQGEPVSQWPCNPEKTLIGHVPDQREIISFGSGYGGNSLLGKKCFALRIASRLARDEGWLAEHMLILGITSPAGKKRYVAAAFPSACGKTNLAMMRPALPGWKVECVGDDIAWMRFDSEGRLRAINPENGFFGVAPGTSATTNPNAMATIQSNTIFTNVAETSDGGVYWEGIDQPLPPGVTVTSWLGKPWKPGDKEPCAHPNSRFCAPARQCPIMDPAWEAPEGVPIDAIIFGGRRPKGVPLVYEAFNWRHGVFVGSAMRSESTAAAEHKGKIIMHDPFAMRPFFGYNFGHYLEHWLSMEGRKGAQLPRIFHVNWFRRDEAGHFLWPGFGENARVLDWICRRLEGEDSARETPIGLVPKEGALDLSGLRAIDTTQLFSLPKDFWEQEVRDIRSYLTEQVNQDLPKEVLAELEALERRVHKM
UniProt Q15365, sequence (Q15365 whole entry, looked up): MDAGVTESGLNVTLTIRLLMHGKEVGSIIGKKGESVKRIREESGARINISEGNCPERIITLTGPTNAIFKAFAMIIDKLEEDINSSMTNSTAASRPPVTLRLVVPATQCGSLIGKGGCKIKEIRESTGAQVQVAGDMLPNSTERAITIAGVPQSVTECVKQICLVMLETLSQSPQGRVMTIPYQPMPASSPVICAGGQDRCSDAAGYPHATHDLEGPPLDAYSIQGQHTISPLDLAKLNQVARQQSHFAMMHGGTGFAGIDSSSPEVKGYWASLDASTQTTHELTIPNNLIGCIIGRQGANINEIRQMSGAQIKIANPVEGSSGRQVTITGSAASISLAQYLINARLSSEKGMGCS
UniProt P31323, sequence (P31323 whole entry, looked up): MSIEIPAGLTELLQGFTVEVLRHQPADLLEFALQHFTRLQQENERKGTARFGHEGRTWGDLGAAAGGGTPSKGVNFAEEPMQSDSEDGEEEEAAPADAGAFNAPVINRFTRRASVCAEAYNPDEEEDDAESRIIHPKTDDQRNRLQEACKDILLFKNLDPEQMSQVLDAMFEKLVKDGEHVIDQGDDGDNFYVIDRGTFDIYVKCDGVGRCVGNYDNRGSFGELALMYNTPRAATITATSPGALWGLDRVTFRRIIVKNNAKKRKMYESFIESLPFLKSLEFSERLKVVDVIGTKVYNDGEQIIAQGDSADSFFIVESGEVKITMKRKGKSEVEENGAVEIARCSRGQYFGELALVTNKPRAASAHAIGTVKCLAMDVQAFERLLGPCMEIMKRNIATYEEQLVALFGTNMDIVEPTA
UniProt P11498, sequence (P11498 whole entry, looked up): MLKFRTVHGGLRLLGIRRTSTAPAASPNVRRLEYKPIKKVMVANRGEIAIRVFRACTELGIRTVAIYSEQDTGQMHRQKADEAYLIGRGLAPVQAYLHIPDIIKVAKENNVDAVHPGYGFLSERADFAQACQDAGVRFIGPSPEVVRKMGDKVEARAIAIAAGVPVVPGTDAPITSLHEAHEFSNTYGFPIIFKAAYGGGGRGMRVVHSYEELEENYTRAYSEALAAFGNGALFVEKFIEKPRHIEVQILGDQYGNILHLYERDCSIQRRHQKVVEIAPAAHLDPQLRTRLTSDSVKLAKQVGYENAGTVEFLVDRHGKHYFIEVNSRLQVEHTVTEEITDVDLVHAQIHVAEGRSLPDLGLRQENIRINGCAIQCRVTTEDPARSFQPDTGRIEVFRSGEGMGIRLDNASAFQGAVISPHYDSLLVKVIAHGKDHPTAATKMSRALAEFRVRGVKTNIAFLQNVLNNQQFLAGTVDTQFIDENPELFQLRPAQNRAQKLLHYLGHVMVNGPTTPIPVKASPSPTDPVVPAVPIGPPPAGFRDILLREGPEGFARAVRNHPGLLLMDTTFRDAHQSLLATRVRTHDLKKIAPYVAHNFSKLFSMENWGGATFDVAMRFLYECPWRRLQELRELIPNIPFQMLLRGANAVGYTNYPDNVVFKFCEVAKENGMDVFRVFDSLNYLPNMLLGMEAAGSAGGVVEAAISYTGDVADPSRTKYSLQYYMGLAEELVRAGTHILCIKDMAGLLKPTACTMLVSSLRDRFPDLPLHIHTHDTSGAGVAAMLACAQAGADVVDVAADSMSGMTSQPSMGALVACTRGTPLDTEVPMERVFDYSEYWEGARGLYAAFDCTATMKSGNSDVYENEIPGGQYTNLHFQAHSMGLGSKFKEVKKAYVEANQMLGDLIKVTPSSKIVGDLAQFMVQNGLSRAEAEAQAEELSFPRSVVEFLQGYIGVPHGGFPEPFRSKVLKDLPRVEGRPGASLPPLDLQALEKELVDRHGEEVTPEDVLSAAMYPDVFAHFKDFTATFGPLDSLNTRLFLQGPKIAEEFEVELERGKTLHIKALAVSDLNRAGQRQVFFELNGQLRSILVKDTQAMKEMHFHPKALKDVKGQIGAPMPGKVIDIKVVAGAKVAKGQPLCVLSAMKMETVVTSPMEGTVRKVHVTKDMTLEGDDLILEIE
UniProt O96013, sequence (O96013 whole entry, looked up): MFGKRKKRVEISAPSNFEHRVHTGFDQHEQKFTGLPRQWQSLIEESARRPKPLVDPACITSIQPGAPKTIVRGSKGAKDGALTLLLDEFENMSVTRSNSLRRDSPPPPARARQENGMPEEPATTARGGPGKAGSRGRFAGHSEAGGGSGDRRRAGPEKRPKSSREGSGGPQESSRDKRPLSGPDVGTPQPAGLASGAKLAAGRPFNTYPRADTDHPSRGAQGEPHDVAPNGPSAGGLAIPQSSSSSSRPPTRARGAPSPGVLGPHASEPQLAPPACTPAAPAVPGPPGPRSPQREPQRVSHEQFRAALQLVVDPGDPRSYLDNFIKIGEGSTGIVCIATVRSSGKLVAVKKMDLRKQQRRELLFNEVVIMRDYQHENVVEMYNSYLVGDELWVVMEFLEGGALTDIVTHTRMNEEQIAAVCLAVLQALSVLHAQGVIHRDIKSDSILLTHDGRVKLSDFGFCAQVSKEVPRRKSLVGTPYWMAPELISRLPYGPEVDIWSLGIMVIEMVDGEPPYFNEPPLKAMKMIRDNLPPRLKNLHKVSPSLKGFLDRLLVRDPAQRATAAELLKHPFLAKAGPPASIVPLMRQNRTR
UniProt P10644, sequence (P10644 whole entry, looked up): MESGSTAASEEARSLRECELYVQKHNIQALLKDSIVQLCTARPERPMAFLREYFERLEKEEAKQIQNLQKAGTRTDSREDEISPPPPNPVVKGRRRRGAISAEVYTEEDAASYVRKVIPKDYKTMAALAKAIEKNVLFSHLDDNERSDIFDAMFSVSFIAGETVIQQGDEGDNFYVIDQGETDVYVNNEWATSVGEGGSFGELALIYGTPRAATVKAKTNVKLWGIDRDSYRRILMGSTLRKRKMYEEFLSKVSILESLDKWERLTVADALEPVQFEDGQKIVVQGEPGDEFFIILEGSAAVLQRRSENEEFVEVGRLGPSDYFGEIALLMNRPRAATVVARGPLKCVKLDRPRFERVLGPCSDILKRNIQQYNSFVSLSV
UniProt Q6L8Q7, sequence (Q6L8Q7 whole entry, looked up): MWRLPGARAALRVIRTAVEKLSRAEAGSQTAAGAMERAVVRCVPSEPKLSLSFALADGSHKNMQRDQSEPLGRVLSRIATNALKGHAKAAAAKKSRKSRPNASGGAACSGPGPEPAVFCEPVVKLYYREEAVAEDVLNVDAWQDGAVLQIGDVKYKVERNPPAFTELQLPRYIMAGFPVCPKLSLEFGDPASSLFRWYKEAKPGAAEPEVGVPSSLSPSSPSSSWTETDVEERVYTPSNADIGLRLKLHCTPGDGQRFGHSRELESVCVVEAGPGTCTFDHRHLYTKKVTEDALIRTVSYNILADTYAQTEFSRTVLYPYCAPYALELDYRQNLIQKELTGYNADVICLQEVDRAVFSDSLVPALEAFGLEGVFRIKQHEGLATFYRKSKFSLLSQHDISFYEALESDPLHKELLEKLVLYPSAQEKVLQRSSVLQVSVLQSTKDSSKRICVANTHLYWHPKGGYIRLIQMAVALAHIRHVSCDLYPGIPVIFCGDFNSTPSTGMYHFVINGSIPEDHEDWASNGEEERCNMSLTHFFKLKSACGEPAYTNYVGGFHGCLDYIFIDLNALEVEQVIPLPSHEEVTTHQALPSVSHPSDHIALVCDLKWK
UniProt Q15004, sequence (Q15004 whole entry, looked up): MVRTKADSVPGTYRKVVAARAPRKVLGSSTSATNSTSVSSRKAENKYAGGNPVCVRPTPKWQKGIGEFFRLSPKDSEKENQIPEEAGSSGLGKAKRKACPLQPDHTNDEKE
UniProt Q9BRX2, sequence (Q9BRX2 whole entry, looked up): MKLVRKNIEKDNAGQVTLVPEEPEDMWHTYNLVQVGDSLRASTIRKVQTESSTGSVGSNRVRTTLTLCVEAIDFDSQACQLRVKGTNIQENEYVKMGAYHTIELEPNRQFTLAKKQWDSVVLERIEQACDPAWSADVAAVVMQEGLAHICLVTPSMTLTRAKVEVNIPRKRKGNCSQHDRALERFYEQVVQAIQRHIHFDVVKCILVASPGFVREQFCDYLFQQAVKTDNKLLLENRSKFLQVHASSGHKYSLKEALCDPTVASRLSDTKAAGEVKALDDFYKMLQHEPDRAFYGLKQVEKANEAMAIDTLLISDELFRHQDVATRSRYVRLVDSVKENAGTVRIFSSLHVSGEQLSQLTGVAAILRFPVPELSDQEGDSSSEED

Target | log2 fold change [1] | log2 fold change (volasertib) | log2 fold change [2] | log2 fold change (epoxomicin) | log2 fold change [3] | log2 fold change [4] | log2 fold change [5] | log2 fold change (rosiglitazone) | log2 fold change [6] | log2 fold change [7] | log2 fold change (saracatinib) | log2 fold change (sotrastaurin) | log2 fold change (alvocidib) | log2 fold change (Tubastatin A) | log2 fold change [8] | log2 fold change (defactinib) | log2 fold change (rucaparib) | log2 fold change [9] | log2 fold change (encorafenib) | log2 fold change [10]
PAK4 (UniProt O96013) | -0.026 | -0.088 | -0.026 | -0.017 | 0.009 | -0.059 | -0.012 | 0.062 | 0.049 | -0.083 | -0.047 | 0.098 | -0.06 | 0.005 | -0.012 | -0.017 | -0.067 | 0 | 0.085 | 0.03
PCTP (UniProt Q9UKL6) | -0.017 | -0.012 | -0.067 | 0.039 | -0.058 | -0.055 | -0.005 | 0.025 | -0.011 | -0.279 (active) | 0.083 | -0.016 | 0.014 | -0.002 | 0 | -0.037 | -0.056 | 0.039 | -0.032 | 0.094
PDS5B (UniProt Q9NTI5) | -0.004 | 0.024 | 0.12 | 0.105 | -0.113 | 0.103 | 0.079 | 0.035 | 0.131 | -0.41 | -0.134 | 0.039 | -0.097 | 0.14 | -0.169 | -0.101 | -0.088 | 0.014 | 0 | 0.032
PCK2 (UniProt Q16822) | 0.012 | -0.076 | 0.033 | 0.059 | 0.016 | -0.07 | 0 | 0.011 | -0.094 | 0.027 | 0.021 | -0.003 | -0.113 | -0.139 | -0.006 | -0.048 | -0.009 | 0.015 | -0.007 | 0.01
PECAM1 (UniProt P16284) | 0.116 | 0.061 | -0.019 | -0.027 | 0.022 | -0.106 | 0.027 | 0.014 | -0.067 | 0.168 | 0.062 | 0.062 | 0.005 | 0.096 | -0.076 | 0 | 0 | 0.003 | -0.092 | -0.007
PC (UniProt P11498) | -0.041 | -0.069 | 0.067 | 0.041 | -0.082 | -0.217 | 0.027 | 0.084 | -0.128 | 0.03 | -0.088 | -0.033 | -0.005 | 0.001 | -0.023 | -0.113 | 0.043 | 0.09 | -0.044 | -0.076
PDSS2 (UniProt Q86YH6) | 0.021 | 0.016 | 0.12 | 0.024 | 0.048 | -0.069 | 0.05 | 0.055 | 0.02 | 0.018 | 0.159 | 0.218 | -0.053 | -0.013 | -0.019 | -0.076 | 0.07 | -0.025 | -0.154 | -0.042
PRKAR1A (UniProt P10644) | 0.213 | -0.054 | -0.068 | -0.122 | 0.071 | 0.001 | 0.023 | -0.032 | 0.132 | 0.705 (active) | -0.067 | 0.105 | 0.121 | 0.007 | 0.366 | 0.14 | 0.13 | 0.005 | 0.073 | -0.069
PBK (UniProt Q96KB5) | -0.18 | -0.601 (active) | 0.121 | -0.005 | -0.086 | -0.026 | 0.091 | 0.092 | 0.053 | -0.187 | 0.01 | -0.205 | -0.02 | 0.089 | 0.093 | -0.15 | 0.187 | 0.005 | 0.198 | -0.111
PCLAF (UniProt Q15004) | 0.085 | 0.124 | -0.046 | 0.185 | 0.012 | 0.035 | -0.087 | -0.014 | 0.001 | 0.015 | 0.057 | 0.057 | 0.138 | 0.08 | -0.094 | 0.076 | -0.094 | -0.161 | -0.046 | 0.093
PRKAR2B (UniProt P31323) | -0.037 | 0.053 | 0.056 | 0.025 | -0.023 | -0.023 | -0.008 | 0.051 | 0.005 | -0.495 (active) | -0.024 | -0.486 (active) | -0.053 | 0.02 | -0.168 | -0.191 | 0.086 | 0.014 | 0.069 | -0.004
PCBP1 (UniProt Q15365) | -0.1 | -0.268 (active) | 0.04 | 0.025 | -0.065 | 0.025 | 0.039 | 0.035 | 0.009 | -0.129 | 0.009 | -0.073 | -0.119 | 0.013 | -0.015 | -0.151 | -0.015 | 0.03 | 0.052 | -0.034
PELO (UniProt Q9BRX2) | -0.017 | -0.387 | 0.09 | -0.058 | -0.068 | 0.007 | -0.017 | 0.085 | 0.138 | -0.312 | -0.079 | -0.218 | -0.066 | 0.121 | -0.122 | -0.058 | 0.299 | 0.148 | 0.137 | 0.061
PRMT8 (UniProt Q9NR22) | 0.019 | -0.074 | 0.011 | 0.017 | 0.035 | -0.087 | -0.022 | -0.026 | -0.117 | -0.009 | 0.015 | -0.046 | -0.029 | -0.09 | -0.009 | -0.039 | -0.059 | 0.052 | 0.01 | -0.122
PCBP2 (UniProt F8VRH0) | -0.005 | -0.051 | 0.165 | -0.252 | 0.043 | -0.201 | 0.139 | -0.042 | -0.306 | -0.149 | 0.255 | -0.319 | 0.106 | 0.155 | 0.105 | 0.009 | 0.066 | -0.014 | 0.014 | 0.066
PDE12 (UniProt Q6L8Q7) | -0.035 | -0.056 | -0.008 | 0.04 | 0.003 | -0.038 | 0.026 | 0.028 | -0.078 | -0.014 | 0.014 | 0.018 | -0.098 | 0.01 | 0.028 | -0.04 | -0.005 | 0.023 | -0.019 | 0.007
